Assay outcomes: PubChem BioAssay, National Center for Advancing Translational Sciences (NCATS)
An excerpt weighted towards active compounds, which were near 10% of everything screened.
BAZ2B inh – inhibitors of human BAZ2B bromodomain | Q9UIF8 | 4.4% of 360,000 active | AlphaScreen BAZ2B-H3K14Ac peptide displacement | Potency, µM (highest dose often 114 µM), for inactives: at the top dose activity change, negative = inhibition, actives largely listed as inhibitors | AID 504333; also: potency is read from the fitted curve at half-maximal effect; % is scaled to controls: 0 for no effect and ±100 for the full control effect; nearly all actives have a fitted effect of over 60% in size
Target sequence (Q9UIF8 whole entry, looked up): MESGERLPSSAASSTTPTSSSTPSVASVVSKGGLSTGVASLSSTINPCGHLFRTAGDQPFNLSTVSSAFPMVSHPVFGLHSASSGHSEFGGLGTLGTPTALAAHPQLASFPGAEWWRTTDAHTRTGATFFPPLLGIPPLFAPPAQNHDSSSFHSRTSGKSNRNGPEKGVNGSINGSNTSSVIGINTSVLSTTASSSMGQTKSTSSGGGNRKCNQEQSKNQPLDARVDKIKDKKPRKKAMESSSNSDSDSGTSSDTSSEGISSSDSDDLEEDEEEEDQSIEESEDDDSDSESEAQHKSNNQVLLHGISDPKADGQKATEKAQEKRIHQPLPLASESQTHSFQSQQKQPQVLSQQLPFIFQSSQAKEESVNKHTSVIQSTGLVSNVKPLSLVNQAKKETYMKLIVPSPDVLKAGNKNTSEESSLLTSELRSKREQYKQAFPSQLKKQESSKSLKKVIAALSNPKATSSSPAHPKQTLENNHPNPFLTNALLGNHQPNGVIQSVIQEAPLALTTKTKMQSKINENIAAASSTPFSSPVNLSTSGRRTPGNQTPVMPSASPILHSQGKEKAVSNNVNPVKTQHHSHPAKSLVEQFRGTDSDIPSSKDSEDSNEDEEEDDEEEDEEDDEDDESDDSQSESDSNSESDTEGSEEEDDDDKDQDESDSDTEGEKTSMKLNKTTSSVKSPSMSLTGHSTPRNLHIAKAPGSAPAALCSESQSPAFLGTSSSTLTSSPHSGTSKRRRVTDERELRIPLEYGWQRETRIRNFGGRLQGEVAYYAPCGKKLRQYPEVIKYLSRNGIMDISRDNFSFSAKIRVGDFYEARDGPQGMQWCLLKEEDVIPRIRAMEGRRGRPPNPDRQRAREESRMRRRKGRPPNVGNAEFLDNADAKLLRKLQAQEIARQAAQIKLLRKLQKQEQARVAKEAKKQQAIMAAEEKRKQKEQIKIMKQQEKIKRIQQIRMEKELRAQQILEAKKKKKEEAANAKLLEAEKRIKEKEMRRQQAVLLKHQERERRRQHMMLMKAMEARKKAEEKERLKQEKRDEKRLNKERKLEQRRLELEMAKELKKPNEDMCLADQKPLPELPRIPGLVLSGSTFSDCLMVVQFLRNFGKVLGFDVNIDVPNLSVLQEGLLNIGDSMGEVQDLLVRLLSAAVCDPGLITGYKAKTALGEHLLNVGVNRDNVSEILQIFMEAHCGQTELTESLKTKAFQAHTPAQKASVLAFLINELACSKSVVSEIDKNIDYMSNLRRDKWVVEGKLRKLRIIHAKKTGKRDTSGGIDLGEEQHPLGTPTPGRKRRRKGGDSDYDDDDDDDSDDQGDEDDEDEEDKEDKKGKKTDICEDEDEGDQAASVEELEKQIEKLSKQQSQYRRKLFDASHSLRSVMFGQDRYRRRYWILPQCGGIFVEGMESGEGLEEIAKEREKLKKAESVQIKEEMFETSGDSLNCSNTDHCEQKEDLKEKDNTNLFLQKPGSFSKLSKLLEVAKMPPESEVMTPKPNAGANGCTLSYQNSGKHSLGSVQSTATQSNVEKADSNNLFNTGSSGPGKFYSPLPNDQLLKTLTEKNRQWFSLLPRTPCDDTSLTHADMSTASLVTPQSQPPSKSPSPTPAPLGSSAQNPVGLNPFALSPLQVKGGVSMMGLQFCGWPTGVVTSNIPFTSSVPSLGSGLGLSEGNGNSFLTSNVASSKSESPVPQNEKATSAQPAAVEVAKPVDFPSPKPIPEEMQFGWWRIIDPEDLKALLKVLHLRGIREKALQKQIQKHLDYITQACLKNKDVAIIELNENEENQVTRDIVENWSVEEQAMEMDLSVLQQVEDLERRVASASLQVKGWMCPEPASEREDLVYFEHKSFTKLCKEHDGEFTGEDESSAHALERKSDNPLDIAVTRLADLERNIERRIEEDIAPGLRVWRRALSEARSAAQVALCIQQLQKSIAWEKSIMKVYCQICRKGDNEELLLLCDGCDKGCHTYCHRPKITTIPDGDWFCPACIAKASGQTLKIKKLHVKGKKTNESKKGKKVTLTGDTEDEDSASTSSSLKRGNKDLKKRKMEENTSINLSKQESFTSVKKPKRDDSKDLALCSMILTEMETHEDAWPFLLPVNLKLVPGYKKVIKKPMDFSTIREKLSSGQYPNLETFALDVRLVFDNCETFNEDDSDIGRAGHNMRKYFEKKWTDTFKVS
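In this displacement format the biotinylated H3(5-23) peptide acetylated at Lys14 serves as ligand at 50 nM, with BAZ2B at 50 nM in PBS pH 7.4 containing 0.01% Tween-20. Donor and acceptor beads are 10 ug/mL final.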
Six1-Eya2 blk – Six1/Eya2 interaction inhibition | AlphaScreen GST-Six1/His-Eya2 binding, biochemical; stronger effect = lower value | 0.56% of 360,000 active | AID 651725 | activity change, % (test concentration not listed) | Q15475+O00167; in the data active = activity change below about -65%; inconclusive = mostly about -30% to -63%; also: % is scaled to controls: 0 for no effect and ±100 for the full control effect
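AlphaScreen luminescence read after one hour at 37 °C in darkness. Pin-transferred compounds met GST-Six1 and His-Eya2 protein (5X stock 250 nM/500 nM) plus glutathione donor and Ni-chelate acceptor beads (5X, 50 ug/mL).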
JMJD2A Tudor – blocks the human JMJD2A Tudor domain; AlphaScreen JMJD2A-Tudor / H3K4me3 peptide binding; 4.4% of 390,000 active; AID 504339; Potency, µM (top dose mostly 114 µM), for inactives: top-dose activity change, negative = inhibition, usual class: inhibitors; also: potency is read from the fitted curve at half-maximal effect; % is scaled to controls: 0 for no effect and ±100 for the full control effect; nearly all actives have a fitted effect of over 50% in size
G9a inh – inhibitors of human histone lysine methyltransferase G9a; Q96KQ7; G9a H3K9 monomethylation, AlphaScreen, 2 h; Potency, µM (doses to about 102 µM), for inactives: at the top dose activity, negative = inhibition, most hits filed as inhibitors; 8.8% of 350,000 active; also: potency is read from the fitted curve at half-maximal effect; % is scaled to controls: 0 for no effect and ±100 for the full control effect; nearly all actives have a fitted effect of over 75% in size
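Step 1: enzyme (final 20 nM) with compound, 15 min RT. Step 2: substrate peptide 500 nM and SAM 20 uM, 2 h RT. Step 3: anti-H3K9me1 antibody and AlphaScreen beads, 10 min, then plate read.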
CtBP-E1A inh – inhibitors of CtBP/E1A interaction. activity change, % (test concentration not listed). 0.49% of 340,000 active. AlphaScreen GST-E1A/His-CtBP binding, 1536-well; stronger effect = lower value; in the data active = activity change below about -65%; inconclusive = mostly about -30% to -63%; also: % is scaled to controls: 0 for no effect and ±100 for the full control effect
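Steps: dispense buffer (Tris pH 8.0, NaCl 300 mM, TCEP 1 mM, BSA, Tween 20); add 5X protein mix (GST-E1A, His-CtBP, 125 nM each); pin 23 nL compound; 2 h at 37 °C, dark; add 5X beads (50 ug/mL); 1 h; read.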
HP1b chromo inh – HP1-beta chromodomain-methylated histone interaction inhibition | P83916 | AlphaScreen HP1-beta / biotin-H3K9me3 peptide binding | Potency, µM (highest dose often 114 µM), for the others: top-dose activity change, negative = inhibition, hits mostly inhibitors | 0.56% of 390,000 active | AID 540317; also: potency is read from the fitted curve at half-maximal effect; nearly all actives have a fitted effect of over 70% in size
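Compound inhibition of the preformed complex between 50 nM HP1-beta and 50 nM biotinylated H3K9me3 peptide was read by AlphaScreen. Buffer was PBS pH 7.4 with 0.01% Tween-20. Incubations ran 30 min at room temperature, with 10 ug/mL donor/acceptor beads.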
Starred values were filed as active, the others as inactive; u = inconclusive; x = not tested or not shown; [ ] = dose if it differs, or a comment. Unless noted, calls follow the shape of the dose curve; as a rule, active = well fitted inhibition curve with a large enough effect; inconclusive = small, poorly fitted or top-dose-only effect; inactive = no such curve, though single readings can be large or run the other way.

SMILES | BAZ2B inh | Six1-Eya2 blk | JMJD2A Tudor | G9a inh | CtBP-E1A inh | HP1b chromo inh
NC(=O)C1CCN(c2oc(-c3ccccc3)nc2S(=O)(=O)c2ccc(Br)cc2)CC1 | u | 5 | 32µM* | x | -7 | 48%
Cc1nc2cc(N3CCCCC3)c(NC(=O)c3cccnc3)cc2c(=O)n1Cc1ccccc1 | 1% | 3 | -3% | -10%[59 µM] | -5 | 38%
COc1ccc(-c2csc(N=C(N)N)n2)cc1 | u | -6 | -30% | u | -11 | 11%
O=C(O)c1ccc2c3c(ncnc13)-c1ccccc1C2=O | -5% | -28 | u | 1.4µM* | -9 | 24%
CCCCCn1cnc2c(=S)nc(N)[nH]c21 | u | -11 | 18µM* | 8.9µM* | x | u
Cc1ccc(C)c(C(=O)CSc2n[nH]c(-c3ccncc3)n2)c1 | -4% | -8 | 89µM* | -1% | -8 | 29%
CC(=O)N/C(=C\c1ccc(F)cc1)C(=O)NC(C(=O)O)C(C)C (centres undefined) | -37% | 0 | -17% | 56µM* | 9 | 44%
COc1ccc(OC)c(NC2c3ncccc3C(=O)N2Cc2ccco2)c1 (centres undefined) | u | -5 | -34% | 50µM* | -14 | 3%
CCCCCCCCCOC(=O)CNc1nc(C#N)nc(NCC(=O)OCCCCCCCCC)n1 | x | x | 4%[57.1 µM] | x | x | 8%[57 µM]
C=CCSc1nnc(-c2cccc3ccccc23)o1 | x | x | 13µM* | x | x | 52%
COc1ccc2nc3c(cc2c1)Cn1c-3nc2ccccc2c1=O | x | x | 3% | x | x | 3%
Cc1ccc(-c2csc(Nc3ccc(S(N)(=O)=O)cc3)n2)o1 | 45µM* | -1 | 56µM* | 4.5µM* | -12 | u
O=C(Nc1nnc(C2CC2)o1)c1ccc(S(=O)(=O)N2CCCc3ccccc32)cc1 | 50µM* | -6 | -23% | -12% | -3 | 45%
CN(Cc1nccs1)c1ncnc2ccc(-c3ccc4c(c3)OCO4)cc12 | x | x | 79µM* | x | x | x
CCOc1ccc(OCCC(=O)N(CC(C)C)c2c(N)n(Cc3ccccc3)c(=O)[nH]c2=O)cc1 | x | 5 | -17% | x | -21 | 23%
CN(C)CCCNCC(=O)NN(c1ccccc1)c1ccccc1 | 32µM* | 1 | 0.79µM* | -131%[59 µM] | 5 | -32%
COc1ccccc1N1CCN(/N=C/c2c(C)nn(-c3ccccc3)c2C)CC1 | 28µM* | u | 40µM* | u | u | 18µM*
COc1ccccc1-c1cccc(-c2nc(C(=O)Nc3nccs3)cc3c2[C@@H](CCO)N(C(=O)CC2CC2)C3)c1 | x | -28 | x | x | -5 | x
Cc1c(Cl)c(C(=O)Nc2nc3ccccc3n2CCN2CCCCC2)nn1C | u | x | x | 10% | x | x
Cc1cc(C)c(OCCOCCn2c(-c3ccc(Cl)cc3)nc3ccccc3c2=O)c(C)c1 | 19% | x | 31% | 3%[59 µM] | x | 70%
CCC(=O)NC(c1cccc([N+](=O)[O-])c1)c1c(O)ccc2ccccc12 (centres undefined) | -14% | 4 | -13% | -26% | -25 | 24%
COc1ccc(NC(=O)CC2Oc3ccc(C)cc3NC2=O)cc1Cl (centres undefined) | -28% | x | -7% | -14%[59 µM] | x | 10%
Cc1ccccc1N1Cc2ccccc2C1=O | x | 5 | x | x | 3 | x
N#Cc1ccc(NS(=O)(=O)c2ccc3c(c2)CCC(=O)N3)cc1 | x | x | 79µM* | x | x | x
COc1ccc(C(=O)Nc2ccccc2N2CCCC2)cc1 | u | -4 | -23% | -7%[2.33 µM] | -4 | 20%
SMILES | BAZ2B inh | Six1-Eya2 blk | JMJD2A Tudor | G9a inh | CtBP-E1A inh | HP1b chromo inh
CC(C)COc1ccccc1C1CC(=O)Nc2cc3c(cc21)OCO3 (centres undefined) | -18% | x | u | u | x | 12%
O=C(COC(=O)c1ccc2ccccc2c1)Nc1ncc(C(F)(F)F)cc1Cl | 10% | 8 | -6% | 13%[12.7 µM] | 2 | 18%
O=C(Nc1cccc(Oc2ccc(C(=O)O)c(C(=O)O)c2)c1)c1ccc(-c2ccccc2)cc1 | 50µM* | -29 | -14%[11.4 µM] | x | -9 | u
COc1ccc(CCNC(=O)CSCc2ccc([N+](=O)[O-])cc2)cc1OC | -6% | -5 | 20µM* | 5% | -16 | u
O=C(NC1CCCC1)C1CCN(C(=O)c2cccc(Cl)c2)CC1 | -1% | -5 | -12% | 7% | 0 | -6%
CCCCn1c(SCC(=O)Nc2cccc(OC)c2)nc2c(sc3ccccc32)c1=O | 6% | x | 1% | -2%[59 µM] | x | 30%
O=c1cc(CN2CCN(S(=O)(=O)c3ccc4c(c3)OCCO4)CC2)c2ccc(O)cc2o1 | -11% | -3 | -21% | 50µM* | -6 | 9%
CC(C)C(=O)N(Cc1ccc2c(c1)OCO2)Cc1ccccn1 | u | 0 | 56µM* | 40µM* | 3 | 2%
COc1ccccc1N1CCN(/N=C\c2sccc2C)CC1 | 13µM* | u | u | 16µM* | -26 | -25%
COC(=O)c1ccc(NC(=O)CSc2nnc(C)n2-c2ccccc2)cc1 | -6% | 1 | -15% | -48%[59 µM] | -5 | 16%
Cc1cccc(C2c3[nH]c4ccccc4c3CCN2C(=O)c2ocnc2C)n1 (centres undefined) | 79µM* | -5 | -32% | 32µM* | -2 | 6%
Cc1cccc(-n2cc[nH]c2=S)c1C | -6% | 5 | 40µM* | 1.8µM* | -6 | 35%
COc1ccccc1C(c1nnnn1Cc1ccccc1)N1CCN(C2CCCC2)CC1 (centres undefined) | -33% | -2 | 2%[11.4 µM] | u | -1 | 5%
CCOC(=O)C1(CCOc2ccccc2)CCN(Cc2ccncc2)CC1 | u | -3 | -20% | x | -1 | 18%[57 µM]
O=C(NCc1ccco1)c1cc2nc(-c3cccs3)cc(C(F)(F)F)n2n1 | -8% | -7 | -9% | u | -13 | 16%
Cc1nc(CN(C)c2ncnc3ccc(-c4ccc5c(c4)OCO5)cc23)cs1 | x | x | 89µM* | x | x | x
COc1ccc(NC(=O)CNCc2ccc(Cl)cc2)cc1S(=O)(=O)N1CCOCC1 | x | 6 | 3.5µM* | x | 0 | u
CCOc1ccc(C2C(C(=O)c3ccco3)=C(O)C(=O)N2CCCn2ccnc2)cc1 (centres undefined) | -2% | -1 | 45µM* | u | 3 | 22%
O=C(C=Cc1ccco1)c1ccco1 | x | -6 | -21% | x | -4 | -1%
Cc1ccc(NC(=O)NNS(=O)(=O)c2ccc(Br)cc2)cc1 | 15% | 2 | -2% | 10%[12.7 µM] | -9 | 24%
CN1C(=O)/C(=C2/C=Cc3ccccc3N2CCCS(=O)(=O)O)SC1=S | 45µM* | -20 | u | u | -15 | u
CCOc1ccccc1NC(=O)Nc1ccc2c(c1)CCC2 | -15% | -4 | -19% | 14% | -1 | 33%
